# Experimental data taken from PubChem BioAssay AID720650 (Broad Institute, 2013).
# A number with no mark means an inactive call. Calls of active or inactive are those of the source. How the calls were made is not given here.
# Assay: C difficile toxins, biochemical counterscreen, UDPG substrate absence, confirmatory dose response (AID 720650)
# Conditions: series mostly up to 19.5 µM; activity change, negative = inhibition: at the top concentration
Structure (SMILES),AC50,"activity change, negative = inhibition"
CCC(=O)N1CC[C@@H]2[C@H]1c1cc(-c3ccccc3)ccc1N(C)[C@H]2CO,4.44 µM (active),–
CCOCC(=O)Nc1cc(Cl)ccc1C,–,-3.64%
CCOC(=O)/C(=N/Nc1ccc(Br)cc1)N1CC(C)OC(C)C1 (stereo unspecified),0.615 µM (active),–
Cc1ccn(CCC(=O)NC2CC(C)(C)Cc3c2cnn3-c2ccccc2C)n1 (stereo unspecified),–,7.13%
Clc1ccc(/C=C/c2ncc[nH]2)c(Cl)c1,–,-10.7%
COCCN(C(=O)C(C)C)c1nnc(-c2ccc(C(C)(C)C)cc2)s1,–,5.33%
COc1ccc(C=C2CCC3C(=O)CCCC3(C)C2=O)cc1 (stereo unspecified),–,-3.53%
O=c1[nH]c(/C=C\c2ccc(O)c(Cl)c2)nc(O)c1[N+](=O)[O-],20 µM (active),–
O=c1[nH]c(CSc2nnc(Cc3ccccc3)o2)nc2ccccc12,–,-13.2%
COc1cc(/C=C(/NC(=O)c2ccccc2)C(=O)Nc2ccc(O)cc2)c([N+](=O)[O-])cc1OC,13.9 µM (active),–
O=C(C[C@H]1C[C@@H]2c3cc(NC(=O)c4ccc5c(c4)OCO5)ccc3O[C@@H]2[C@@H](CO)O1)NCc1cccc(F)c1,–,-15.2%
Cc1ccc(C2=NS(=O)(=O)N(C)C(C(=O)NCc3ccc4c(c3)OCO4)=C2)cc1,–,-9.33%
CC(=O)Oc1ccc(/C=N/NC(=O)CCSc2ccccc2)cc1,–,17.6%
O=C(Cn1cc(COc2ccc(Cl)c(Cl)c2)nn1)NS(=O)(=O)c1ccccc1OC(F)(F)F,–,-6.92%
N#C/C(=C\c1ccc(N2CCOCC2)o1)C(=O)Nc1ccc(O)cc1,–,10.9%
O=C(NNC(=O)c1cccc2ccccc12)c1cccc(F)c1,–,-8.12%
